# Assays:
# Assay in all cases: DAPPL (digital affinity profiling via proximity ligation, sequencing); 10 mM Tris-HCl pH 7.5, 50 mM NaCl, 1 mM DTT, 4% glycerol, room temperature, 30 min; GST-TFs on glutathione beads, 16-mer random dsDNA library, 0.1% formaldehyde crosslink after washing; high values mean tight binding
# Settings in all cases: protein: recombinant; tags: N-terminal GST; dsDNA, one strand shown
# FLI1 = biological target: T1, FLI1 (Homo sapiens, UniProt Q01543 1-452)
# T1 sequence: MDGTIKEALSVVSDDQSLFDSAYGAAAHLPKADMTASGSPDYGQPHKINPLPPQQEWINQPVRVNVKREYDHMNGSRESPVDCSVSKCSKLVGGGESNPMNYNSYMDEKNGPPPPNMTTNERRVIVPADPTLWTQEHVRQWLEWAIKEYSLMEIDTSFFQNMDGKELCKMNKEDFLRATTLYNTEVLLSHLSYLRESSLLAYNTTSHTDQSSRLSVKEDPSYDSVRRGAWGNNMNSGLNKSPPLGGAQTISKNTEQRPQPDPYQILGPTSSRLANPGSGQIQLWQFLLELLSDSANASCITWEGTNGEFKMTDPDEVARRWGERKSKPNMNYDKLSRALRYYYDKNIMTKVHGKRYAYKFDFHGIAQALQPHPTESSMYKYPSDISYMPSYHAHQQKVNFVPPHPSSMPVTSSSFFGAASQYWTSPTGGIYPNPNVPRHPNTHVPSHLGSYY
# Method in brief: (§1)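 Human transcription factors carrying a GST fusion were produced in yeast, bound to glutathione beads, tagged with DNA barcodes and pooled together with a tag-only sample. Each pool was held with 200 nmole of a random double-stranded 16-mer DNA library in Tris/NaCl/DTT/glycerol buffer for 30 min at room temperature, then washed, crosslinked in 0.1% formaldehyde, proximity-ligated with BsaI/T4 ligase (1 h, 37 °C), PCR-amplified and sequenced on an Illumina NextSeq500. Binding signal is the read frequency of each hexamer for a given factor divided by its frequency in the tag-only sample.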
# ERG = biological target: T2, ERG (Homo sapiens, UniProt P11308 1-479)
# T2 sequence: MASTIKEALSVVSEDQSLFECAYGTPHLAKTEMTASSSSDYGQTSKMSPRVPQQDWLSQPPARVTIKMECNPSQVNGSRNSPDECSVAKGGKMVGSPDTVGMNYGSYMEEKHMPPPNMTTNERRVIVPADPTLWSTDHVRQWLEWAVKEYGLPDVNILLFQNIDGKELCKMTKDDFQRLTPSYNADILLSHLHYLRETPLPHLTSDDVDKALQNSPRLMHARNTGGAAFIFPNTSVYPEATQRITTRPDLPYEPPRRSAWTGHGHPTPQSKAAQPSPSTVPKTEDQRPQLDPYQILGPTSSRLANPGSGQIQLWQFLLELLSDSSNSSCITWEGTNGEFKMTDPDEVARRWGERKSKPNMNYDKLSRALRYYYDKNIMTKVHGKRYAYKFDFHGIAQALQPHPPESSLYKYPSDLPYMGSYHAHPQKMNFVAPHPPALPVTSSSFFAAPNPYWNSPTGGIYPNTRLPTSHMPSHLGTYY
# Method in brief: as §1
# ELF1 = ELF1 (Homo sapiens, UniProt P32519 1-619)
# Method in brief: as §1
# ETV5 = ETV5 (Homo sapiens, UniProt P41161 1-510)
# Method in brief: as §1
# SPIC = biological target: T3, SPIC (Homo sapiens, UniProt Q8N5J4 1-248)
# T3 sequence: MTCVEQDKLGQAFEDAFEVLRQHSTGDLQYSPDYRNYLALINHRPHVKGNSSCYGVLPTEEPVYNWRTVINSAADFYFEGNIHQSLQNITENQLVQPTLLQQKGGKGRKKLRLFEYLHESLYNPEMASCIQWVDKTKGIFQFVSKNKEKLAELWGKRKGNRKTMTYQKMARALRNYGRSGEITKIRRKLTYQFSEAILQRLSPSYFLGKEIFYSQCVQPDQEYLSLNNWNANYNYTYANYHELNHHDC
# Method in brief: as §1
# ELF4 = ELF4 (Homo sapiens, UniProt Q99607 1-663)
# Method in brief: as §1
# ERF = biological target: T4, ERF (Homo sapiens, UniProt P50548 1-548)
# T4 sequence: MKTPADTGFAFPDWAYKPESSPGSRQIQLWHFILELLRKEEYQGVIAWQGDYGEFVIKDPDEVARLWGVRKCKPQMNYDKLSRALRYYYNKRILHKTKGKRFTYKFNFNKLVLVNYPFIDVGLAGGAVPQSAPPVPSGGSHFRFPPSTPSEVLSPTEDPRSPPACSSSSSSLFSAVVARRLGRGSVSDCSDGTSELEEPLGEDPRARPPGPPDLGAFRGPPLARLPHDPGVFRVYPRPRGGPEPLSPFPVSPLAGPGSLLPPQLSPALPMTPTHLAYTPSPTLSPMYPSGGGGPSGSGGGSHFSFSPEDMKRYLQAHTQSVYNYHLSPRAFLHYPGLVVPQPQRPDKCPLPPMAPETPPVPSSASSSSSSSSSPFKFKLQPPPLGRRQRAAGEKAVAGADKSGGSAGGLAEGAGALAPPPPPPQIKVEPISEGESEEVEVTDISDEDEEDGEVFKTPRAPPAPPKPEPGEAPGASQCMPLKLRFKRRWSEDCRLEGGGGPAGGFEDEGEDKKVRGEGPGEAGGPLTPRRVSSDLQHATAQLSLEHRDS
# Method in brief: as §1
# ETV3L = biological target: T5, ETV3L (Homo sapiens, UniProt Q6ZN32 1-361)
# T5 sequence: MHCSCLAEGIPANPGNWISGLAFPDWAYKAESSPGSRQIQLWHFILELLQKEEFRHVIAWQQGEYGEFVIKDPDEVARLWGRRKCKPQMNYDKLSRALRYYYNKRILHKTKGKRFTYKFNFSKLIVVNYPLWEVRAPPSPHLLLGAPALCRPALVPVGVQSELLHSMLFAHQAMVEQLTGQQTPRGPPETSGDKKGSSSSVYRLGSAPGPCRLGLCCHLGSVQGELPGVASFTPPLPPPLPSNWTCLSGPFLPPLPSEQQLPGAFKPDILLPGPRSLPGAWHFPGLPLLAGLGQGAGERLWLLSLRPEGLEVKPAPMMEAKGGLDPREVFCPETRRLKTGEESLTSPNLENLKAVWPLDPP
# Method in brief: as §1
# SPDEF = biological target: T6, SPDEF (Homo sapiens, UniProt O95238 1-335)
# T6 sequence: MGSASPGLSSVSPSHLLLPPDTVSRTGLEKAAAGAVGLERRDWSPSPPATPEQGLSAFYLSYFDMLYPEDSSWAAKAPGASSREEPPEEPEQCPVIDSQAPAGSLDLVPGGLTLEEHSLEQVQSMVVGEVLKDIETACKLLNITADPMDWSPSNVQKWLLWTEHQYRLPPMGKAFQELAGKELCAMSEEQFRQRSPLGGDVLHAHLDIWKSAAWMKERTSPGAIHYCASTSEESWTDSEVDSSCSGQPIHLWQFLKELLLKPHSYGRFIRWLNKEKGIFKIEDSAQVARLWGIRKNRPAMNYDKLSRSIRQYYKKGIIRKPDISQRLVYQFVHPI
# Method in brief: as §1
# Sequence of ELF1 (P32519 whole entry): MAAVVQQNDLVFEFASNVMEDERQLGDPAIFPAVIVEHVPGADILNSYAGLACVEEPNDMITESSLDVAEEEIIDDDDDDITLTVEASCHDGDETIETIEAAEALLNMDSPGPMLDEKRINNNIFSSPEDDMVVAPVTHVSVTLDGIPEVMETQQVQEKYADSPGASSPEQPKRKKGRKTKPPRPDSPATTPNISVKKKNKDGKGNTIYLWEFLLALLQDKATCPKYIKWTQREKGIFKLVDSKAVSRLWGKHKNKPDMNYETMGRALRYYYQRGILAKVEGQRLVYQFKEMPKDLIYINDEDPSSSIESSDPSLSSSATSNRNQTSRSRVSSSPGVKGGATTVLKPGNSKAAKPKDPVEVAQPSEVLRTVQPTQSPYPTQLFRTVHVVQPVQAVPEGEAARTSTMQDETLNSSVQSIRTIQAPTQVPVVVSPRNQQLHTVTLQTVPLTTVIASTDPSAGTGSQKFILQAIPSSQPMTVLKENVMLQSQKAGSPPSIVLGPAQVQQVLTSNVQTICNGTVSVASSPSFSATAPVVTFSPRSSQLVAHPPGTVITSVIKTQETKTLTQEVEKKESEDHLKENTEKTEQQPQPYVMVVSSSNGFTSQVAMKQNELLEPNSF
# Sequence of ETV5 (P41161 whole entry): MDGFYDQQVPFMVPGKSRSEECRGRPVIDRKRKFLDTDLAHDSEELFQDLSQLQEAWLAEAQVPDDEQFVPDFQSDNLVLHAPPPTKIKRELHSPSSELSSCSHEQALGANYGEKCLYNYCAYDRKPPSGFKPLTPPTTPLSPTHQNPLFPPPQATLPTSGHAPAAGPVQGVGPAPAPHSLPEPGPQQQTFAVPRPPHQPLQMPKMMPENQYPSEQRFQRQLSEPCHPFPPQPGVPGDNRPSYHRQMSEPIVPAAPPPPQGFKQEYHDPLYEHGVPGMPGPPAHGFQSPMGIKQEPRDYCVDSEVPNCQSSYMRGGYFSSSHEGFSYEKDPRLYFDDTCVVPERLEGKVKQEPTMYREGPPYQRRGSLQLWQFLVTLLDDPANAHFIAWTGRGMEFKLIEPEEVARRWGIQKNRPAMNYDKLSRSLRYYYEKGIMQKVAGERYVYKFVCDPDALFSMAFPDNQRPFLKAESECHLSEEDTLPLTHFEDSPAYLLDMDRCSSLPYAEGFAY
# Sequence of ELF4 (Q99607 whole entry): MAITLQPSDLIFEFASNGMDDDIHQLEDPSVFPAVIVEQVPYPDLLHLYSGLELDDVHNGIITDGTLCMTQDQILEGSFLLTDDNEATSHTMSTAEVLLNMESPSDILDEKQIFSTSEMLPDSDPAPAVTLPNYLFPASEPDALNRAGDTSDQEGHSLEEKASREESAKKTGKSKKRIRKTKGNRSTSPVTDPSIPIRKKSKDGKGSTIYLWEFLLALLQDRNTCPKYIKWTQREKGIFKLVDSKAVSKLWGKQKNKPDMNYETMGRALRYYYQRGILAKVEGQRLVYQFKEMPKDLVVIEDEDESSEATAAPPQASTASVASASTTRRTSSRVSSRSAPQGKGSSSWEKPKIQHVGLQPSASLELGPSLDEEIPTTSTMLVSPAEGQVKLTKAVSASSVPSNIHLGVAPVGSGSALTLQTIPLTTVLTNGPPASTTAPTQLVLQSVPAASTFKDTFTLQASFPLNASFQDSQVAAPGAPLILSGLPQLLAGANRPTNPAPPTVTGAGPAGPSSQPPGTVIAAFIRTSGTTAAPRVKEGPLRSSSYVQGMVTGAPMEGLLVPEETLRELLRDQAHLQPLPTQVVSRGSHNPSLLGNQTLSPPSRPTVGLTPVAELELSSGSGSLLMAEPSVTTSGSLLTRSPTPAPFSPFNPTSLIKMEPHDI
sequence,measurement,setting,value
GGTCCT,binding signal,FLI1,"1.02 fold enrichment (6-mer frequency, TF over GST control)"
same,binding signal,ERG,"1.01 fold enrichment (6-mer frequency, TF over GST control)"
same,binding signal,ELF1,"1.06 fold enrichment (6-mer frequency, TF over GST control)"
same,binding signal,ETV5,"1 fold enrichment (6-mer frequency, TF over GST control)"
same,binding signal,SPIC,"1.11 fold enrichment (6-mer frequency, TF over GST control)"
same,binding signal,ELF4,"1.02 fold enrichment (6-mer frequency, TF over GST control)"
same,binding signal,ERF,"1.16 fold enrichment (6-mer frequency, TF over GST control)"
same,binding signal,ETV3L,"1.03 fold enrichment (6-mer frequency, TF over GST control)"
same,binding signal,SPDEF,"1.1 fold enrichment (6-mer frequency, TF over GST control)"
